Among the data in PubChem BioAssay are outcome values, retold here.

Potency and affinity values are given separately. Activity calls are given as the source filed them. Where a call stands in place of a potency, no number is given. No cut-off is given here; in the data, nearly all actives have IC50 up to about 0.98 µM.

The target in this test is Calcium-dependent protein kinase 1 (Plasmodium falciparum (isolate 3D7)) (UniProt P62344). In words: PfCDPK1 kinase inhibitors, biochemical, TCAMS library (AID 1159585).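 Note: inhibitors leave more ATP so luminescence rises with inhibition.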 Particulars: recombinant PfCDPK1, Kinase-Glo ATP depletion luminescence. For orientation: Kinase-Glo measures the ATP left after a reaction by luminescence.
Chain of Calcium-dependent protein kinase 1 (Plasmodium falciparum (isolate 3D7)) (P62344 whole entry, looked up): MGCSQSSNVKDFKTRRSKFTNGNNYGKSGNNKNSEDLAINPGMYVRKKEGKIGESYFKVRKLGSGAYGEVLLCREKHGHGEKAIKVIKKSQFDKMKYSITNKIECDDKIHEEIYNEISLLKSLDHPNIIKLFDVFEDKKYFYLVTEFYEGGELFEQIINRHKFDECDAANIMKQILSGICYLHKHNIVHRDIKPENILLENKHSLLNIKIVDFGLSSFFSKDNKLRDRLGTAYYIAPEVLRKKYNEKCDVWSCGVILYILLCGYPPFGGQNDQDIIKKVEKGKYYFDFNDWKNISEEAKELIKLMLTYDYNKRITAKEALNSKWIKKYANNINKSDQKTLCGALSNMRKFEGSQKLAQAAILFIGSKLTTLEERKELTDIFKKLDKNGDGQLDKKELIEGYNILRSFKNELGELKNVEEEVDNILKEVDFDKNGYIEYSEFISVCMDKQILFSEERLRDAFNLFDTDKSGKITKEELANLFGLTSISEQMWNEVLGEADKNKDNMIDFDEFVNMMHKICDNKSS
`Cc1[nH]nc2ccc(-c3cc(OC[C@@H](N)Cc4ccccc4)cnc3-c3cc4ccccc4s3)cc12`: the outcome was inactive.

Regarding `Cc1ccc(Nc2c3ccccc3nc3ccc(C)cc23)cc1`, the outcome was inactive. Turning to `NS(=O)(=O)c1cccc(N=Cc2c(O)[nH]c3ccc(S(=O)(=O)Cc4c(Cl)cccc4Cl)cc23)c1`, the result was inactive. On to `CCNC(=O)Nc1ccc(N(C)c2ccnc(Nc3ccc(CS(C)(=O)=O)cc3)n2)cc1`, for which the outcome was inactive. On to `O=C(O)c1ccc(-c2cnc3ccc(NC4CCC(O)CC4)nn23)cc1` (stereo unspecified), for which the outcome was inactive.

With `CCN(CC)CCCC(C)Nc1nc(C=Cc2ccc(Br)cc2)nc2cc(Cl)ccc12` (stereo unspecified), the result was inactive. On to `COc1ccc(NC(=O)c2ccc(-c3cccc(OCc4ccccc4)c3)cc2)cc1N1CCN(C)CC1`, for which the result was inactive. Next, `CN(C)CC(O)COc1ccc(Nc2ncc([N+](=O)[O-])c(Nc3ccccc3O)n2)cc1` (stereo unspecified): “inactive”; `CCc1cc2c3c(N)nc(N)nc3ccc2n1C(C)(C)C`: “inactive”; `CC(Sc1n[nH]c(-c2ccccc2Br)n1)C(=O)Nc1ccc(F)cc1` (stereo unspecified): “inactive”. As for `O=c1c2cccnc2sn1-c1ccccc1`, the result was inactive.

Consider `O=C(CN1C(=O)CC1S(=O)(=O)Cc1ccco1)NCCCCCCc1ccc(F)cc1` (stereo unspecified), for which the result was inactive. On to `CCN(CC)CCNC(=O)c1ccc(N=Cc2c(O)[nH]c3ccc(S(=O)(=O)Cc4c(Cl)cccc4Cl)cc23)cc1`, for which the result was inactive.

As for `N#Cc1ccc(C(=O)Nc2cc(-c3cccc(O)c3)cc3[nH]ncc23)cc1`, the result was inactive. With `Cc1ccc(Nc2nc3cc(Nc4ccnc(Nc5cccc(CS(C)(=O)=O)c5)n4)ccc3o2)cc1`, the outcome was inactive. Next, `C[C@H]1CN(Cc2ccc(-c3cccc(CNC(=O)c4cccc(C(=O)c5ccc(Cl)c(Cl)c5)c4)c3)s2)CCN1`: “inactive”.
